# Test results taken from PubChem BioAssay AID540356 (Broad Institute, 2011).
# The whole screen tested about 2,500 compounds, of which about 360 (14%) were called active. Only a sample is shown. Values without a mark were called inactive.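 Rule for the calls: active = signal-lowering compounds whose fitted half-maximal concentration AC50 is no higher than ten times their top tested concentration; inconclusive = flat curve with 30 to 70% inhibition, or poor fit; inactive = flat within 30%, signal increase, or AC50 above limit.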
# Assay: non-specific inhibitors of H2O2 luminol chemiluminescence – biochemical, luminescence, no ALR or DTT, cherry-pick, artefact control for ALR inhibitor project, dose response (AID 540356);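 for activity change, negative = inhibition: 0% = median of neutral control wells and -100% = median of quercitin 100 µM wells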
# Settings: HRP/H2O2 luminol luminescence counterscreen; series mostly up to 10 µM; activity change, negative = inhibition: at the top concentration
SMILES,"activity change, negative = inhibition [%]",AC50
CC(C)NS(=O)(=O)c1ccc2c(c1)NCC2,-1.5,
Cc1c(Cl)c(-c2n[nH]c(=S)n2-c2ccccc2)nn1C,-3.37,
COc1cc(-c2csc(CCn3nc(C)cc3C)n2)cc(OC)c1OC,-1.1,
Cc1ccc(N2C(=O)CC(NNC(=O)c3cccc(S(=O)(=O)N4CCCC4)c3)C2=O)cc1 (centres undefined),0.793,
CCN(CC)c1ccc(NS(=O)(=O)c2ccc(OC)cc2)cc1,-0.963,
NNC(=O)c1cc(-c2ccccc2)sc1N,-1.19,
O=S(=O)(Nc1ccc(N2CCCCC2)cc1)c1cccc2cccnc12,-3.36,
CC(C)c1ccc(S(=O)(=O)Nc2ccc(O)c(Sc3ncn[nH]3)c2)cc1,,9.35 µM (active)
O=C(NC1CCCCC1)N1CCN(c2ccc(Cl)cc2)CC1,-0.46,
Cc1cc(C(=O)NNc2ccc(F)cc2)no1,-5.17,
COc1ccc(CC(=O)N2CCN=C2SCc2cccc([N+](=O)[O-])c2)cc1,-3.08,
S=c1[nH]nc(-c2ccc(Cl)cc2)n1-c1ccc(Cl)cc1,-8.06,
O=C1NC(=O)/C(=C\c2ccc(O)cc2O)S1,,7.54 µM (active)
CC(C)c1ccc(NC2CCCN(C(=O)c3cc(C(C)C)nc(N)n3)C2)cc1 (centres undefined),-1.39,
Oc1cccc(Nc2c3ccccc3nc3ccccc23)c1,-4.8,
O=C(NCc1ccccn1)c1ccc2c(c1)N(Cc1ccccc1)CCS2,0.248,
Cc1nc(C)c(CC(=O)N/N=C/c2ccc(O)cc2)c(=O)[nH]1,-2.84,
Oc1ccc(Br)cc1-c1cc(-c2ccco2)[nH]n1,-3.86,
CC(C)c1ccc(NC(=O)Cc2c(C(=O)O)n(C)c3ccccc23)cc1,-6.86,
COc1cc(/C=N/Nc2nc3ccccc3[nH]2)ccc1O,,8.83 µM (active)
COc1cc(/C=N/NC(=O)CCN2CCCCC2)ccc1O,,8.16 µM (active)
COc1ccc(/C=N/Nc2nc3ccccc3[nH]2)cc1OC,-4.23,
COc1ccc(C2NC(=O)CS2)cc1OC (centres undefined),7.69,
CCN(CCNC(=O)C1CCN(S(=O)(=O)c2cccc3nsnc23)CC1)c1ccccc1,-0.842,
C/C(=N\Nc1nc2ccccc2[nH]1)c1ccc2c(c1)OCO2,-0.401,

SMILES,"activity change, negative = inhibition [%]",AC50
COc1ccc(-c2csc(Nc3ccc(S(=O)(=O)Nc4cc(C)on4)cc3)n2)cc1,-8.72,
COc1cc(/C=C2\CCCc3c2nc2ccccc2c3C(=O)O)cc(Br)c1O,-1.92,
O=C(O)c1ccc(CSc2nc3ccc(NC(=O)c4ccccc4C(=O)O)cc3s2)cc1,-0.1,
COc1ccc(/C=N/NC(=O)CCn2nc(C)cc2C)cc1O,-8.19,
Cc1ccc(S(=O)(=O)Nc2cc(C)c(O)cc2C)cc1,-3.78,
Cc1ccc(S(=O)(=O)Nc2ccc(O)c(Sc3ncn[nH]3)c2)cc1,,10.4 µM (active)
Cn1nc(-c2ccc(Cl)cc2)c2cc(C(=O)NCCCN3CCCC3)sc21,-0.462,
O=C(O)C(c1ccccc1)N1C(=O)/C(=C\c2ccc(-c3cccc(Cl)c3)o2)SC1=S (centres undefined),-3.18,
COc1cc(-n2c(-c3ccccc3)n[nH]c2=S)c(OC)cc1Cl,-5.76,
Oc1ccccc1-c1n[nH]c(=S)n1Cc1ccco1,-1.91,
Cc1c(NS(=O)(=O)c2ccccc2)cc(Cl)c(O)c1C,-9.8,
CCN(CCCNC(=O)CNC(=O)Cn1cnc2ccccc2c1=O)c1ccccc1,-0.598,
Cc1nn(-c2ccccc2)c(C)c1-c1cc(C(=O)N/N=C/c2ccc(O)cc2)[nH]n1,-5.99,
Nc1cccc(-c2cn3cccnc3n2)c1,,4.52 µM (active)
CN(C)c1ccc(-c2n[nH]c(=S)n2-c2ccccc2)cc1,-1.29,
Cc1cc(C)cc(N2C(=O)CSC2c2ccccn2)c1 (centres undefined),-4.34,
CN(C)c1ccc(CNS(=O)(=O)c2ccc3c(c2)NC(=O)CS3)cc1,4.17,
Cc1ccc(NC(=O)CN(c2ccc3c(c2)OCO3)S(=O)(=O)c2c(C)n[nH]c2C)cc1,-1.61,
Oc1ccc(C2CNCCc3c2cc(O)c(O)c3Cl)cc1 (centres undefined),,5.92 µM (active)
COc1ccccc1N1CCN(CCc2n[nH]c(=S)n2-c2ccccc2)CC1,-1.88,
COc1cc(OC)cc(C(=O)Nc2ccc(S(=O)(=O)Nc3cc(C)nc(C)n3)cc2)c1,-13.2,
CN(C)S(=O)(=O)c1cccc(-c2cn3cccnc3n2)c1,-0.689,
Cc1cc(C)nc(NN2C(=O)/C(=C/c3ccc(O)cc3)SC2=S)n1,-1.81,
CC[C@@H](C)[C@H](NC(=O)Cc1c(C)c2cc3c(C)coc3c(C)c2oc1=O)C(=O)O,-7.97,
CC(C(=O)NC1C=CS(=O)(=O)C1)N1C(=O)/C(=C\c2ccccc2)SC1=S (centres undefined),-1.27,

SMILES,"activity change, negative = inhibition [%]",AC50
CC(c1ccc(F)cc1)n1c(-c2cccs2)n[nH]c1=S (centres undefined),-0.882,
Cc1cc(C(=O)Nc2nnc(-c3ccccc3)s2)no1,4.74,
Cc1cc(C(=O)N2CCCC(Nc3ccc(C(C)C)cc3)C2)nn1C (centres undefined),-3.19,
CCN(CC)c1ccc(/C=N/NC(=O)c2cccc(N3CCCC3=O)c2)cc1,-1.14,
Clc1ccc(-n2nnc(-c3nccs3)n2)cc1Cl,-1.28,
CC(=O)N/N=C/c1cc(C)n(-c2ccc(Br)cc2)c1C,-6.43,
COc1ccc(CC(=O)N2CCN=C2SCc2ccc([N+](=O)[O-])cc2)cc1,-0.324,
COc1ccc(C2=CSC3=NNC4(CCCCC4)NN23)cc1,-0.282,
O=C(Nc1ccccc1N1CCCC1)c1ccccc1F,-1.54,
Cc1ccc(-c2cnc(SCCNC(=O)c3ccco3)[nH]2)cc1,-8.49,
Cc1ccc(NNC(=O)c2ccno2)cc1Cl,,0.327 µM (active)
Cc1cc(O)c(Sc2ncn[nH]2)cc1NS(=O)(=O)c1ccc(Cl)cc1,-11.3,
O=C(NNc1nc2cc3c(cc2s1)OCO3)c1ccccc1,-0.28,
Cc1cc(C)nc(NNC(=O)c2ccccc2O)n1,-6.11,
Cc1cc(C)n2cc(CSc3nc4ccccc4[nH]3)nc2n1,-2.68,
O=c1ccsn1Cc1ccccc1,-0.761,
Nc1ncc(-c2ccccc2)c(-c2ccc(O)cc2O)n1,-18.7,
Cc1cc(S(=O)(=O)N2CCN(c3ccccc3O)CC2)c(C)s1,-1.49,
COc1ccc(/C=N\NC(=O)CCN2CCN(c3ccccc3)CC2)cc1OC,0.672,
CCc1ccc(CNc2ccc(N3CCN(C(C)=O)CC3)cc2)cc1,-9.6,
Cc1cccc(N2CC(C(=O)Nc3ccccc3N3CCCC3)CC2=O)c1C (centres undefined),-8.55,
O=C(CC(=O)N/N=C/c1ccc(O)cc1)N/N=C/c1ccc(O)cc1,,2.72 µM (active)
NNC(=O)CCc1nc2ccc(O)cc2[nH]1,,10.3 µM (active)
O=C(NNc1c2ccccc2nc2ccccc12)c1ccccc1O,-2.21,
